ST2 IL33 inh – inhibitors of human ST2 (IL1RL1) binding to IL-33 | AlphaLISA ST2-Fc/biotin-IL-33 interaction, 1 h | 78,000 compounds, 2.3% hits | inhibition, % for hits at 17 µM | AID 1259354; in the data active = inhibition above about 30%
Target sequence (Q01638 whole entry, looked up): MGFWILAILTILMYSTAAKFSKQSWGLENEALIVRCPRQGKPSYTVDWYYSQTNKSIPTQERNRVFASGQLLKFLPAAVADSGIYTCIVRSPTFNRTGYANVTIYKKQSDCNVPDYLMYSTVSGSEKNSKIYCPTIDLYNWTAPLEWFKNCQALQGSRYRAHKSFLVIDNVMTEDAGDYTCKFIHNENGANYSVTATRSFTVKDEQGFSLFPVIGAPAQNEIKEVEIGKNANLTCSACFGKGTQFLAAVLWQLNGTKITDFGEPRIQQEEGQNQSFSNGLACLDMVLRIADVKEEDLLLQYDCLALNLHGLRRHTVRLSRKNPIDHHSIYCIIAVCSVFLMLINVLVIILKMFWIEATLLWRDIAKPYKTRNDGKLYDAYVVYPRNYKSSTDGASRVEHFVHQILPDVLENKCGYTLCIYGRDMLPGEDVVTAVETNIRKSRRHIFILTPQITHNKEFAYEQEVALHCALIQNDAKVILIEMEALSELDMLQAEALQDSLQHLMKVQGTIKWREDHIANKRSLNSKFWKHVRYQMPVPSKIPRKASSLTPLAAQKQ
Numbers without * were called inactive; i = inactive. The full list was thinned out, with hits kept by preference.

SMILES	ST2 IL33 inh
COc1cc([N+](=O)[O-])cc(C=Nc2ccc3oc(-c4cccc(C)c4)nc3c2)c1O	i
O=C(CN1C(=O)C(=O)c2ccccc21)c1ccccc1	i
Cc1c(NC(=O)c2ccccc2)cccc1[N+](=O)[O-]	i
Cc1c(CN(C)C2CCC3(CCNCC3)CC2)cnn1C	i
COc1cccc(Nc2nc(-c3ccc(F)cc3)cs2)c1	i
NC(=O)c1ccc(NC(=O)c2ccccc2)cc1	i
O=C(CCCNS(=O)(=O)c1cccs1)NCc1ccc(F)cc1	i
O=C1OC(c2cccc(F)c2)=N/C1=C/c1ccc(-c2ccccc2[N+](=O)[O-])o1	i
CCOC(=O)C1(CCc2ccccc2)CCNCC1	i
O=[N+]([O-])c1ccc(CN2C[C@H](O)C[C@H]2c2nc(-c3ccc(OC(F)(F)F)cc3)no2)cc1	i
Cc1cc(NS(=O)(=O)c2ccccc2)ccc1-c1cc2ccccc2oc1=O	i
O=C(O)C1C2C=CC(O2)C1C(=O)Nc1ccc2c(c1)OCO2 (configuration not stated)	31.0%*
O=C(CSc1nc2c([nH]c3ccccc32)c(=O)n1-c1ccc(F)cc1)N1CCCCC1	i
COc1ccc(NC(=O)CN2CCCN(Cc3cccc(F)c3)S2(=O)=O)c(OC)c1	i
CN(C)CCNC(=O)C[C@@H]1O[C@H](CNC(=O)c2ccc(N(C)C)cc2)[C@@H](O)[C@H]1O	i
COc1ccccc1NS(=O)(=O)c1ccc2[nH]c(=O)sc2c1	i
Cc1ccc(C(=O)N(c2ccc(C(C)C)cc2)C2C=CS(=O)(=O)C2)cc1 (configuration not stated)	i
CCOC(=O)C1=C(C)NC2=C(C(=O)C(C(=O)OC)C(C)C2)C1c1ccc(Cl)cc1Cl (configuration not stated)	i
O=c1oc(-c2ccccc2)nc2c1C1(CCCC1)Cc1ccccc1-2	48.0%*
COc1ccccc1-c1cc(C(=O)Nc2sc3c(c2C#N)CCCC3)no1	i
COc1cc(C=O)ccc1OCCOc1ccc(Br)cc1Cl	i
Cc1cc(-c2cccc3ccnn23)ccc1NC(=O)c1cccnc1	i
CC(=O)N1CCC(N2C[C@H](O)C[C@H]2c2nc(-c3ccc4c(c3)OCO4)no2)CC1	42.0%*
O=C1Nc2ccc(-c3ccccc3)cc2C(=O)N2CCN(C(=O)c3cccc(F)c3)C[C@H]12	i
Cc1ccc(-c2csc(/C(C#N)=C/c3cccnc3)n2)c(C)c1	34.0%*
SMILES	ST2 IL33 inh
COc1ccccc1NC(=O)c1ccc(F)cc1	i
Cc1nc2c(c(NCc3cc(CC(C)C)on3)n1)CNC2	i
C[C@@H]1O[C@@H](O[C@H]2[C@H](Oc3cc(O)c4c(c3)OC(c3ccc(O)cc3)CC4=O)O[C@H](COC(=O)CC(C)(O)CC(=O)O)[C@@H](O)[C@@H]2O)[C@H](O)[C@H](O)[C@H]1O (some centres not stated)	i
CCOC(=O)C(CC)Sc1nc2c(c(=O)n1-c1ccccc1)SCC2 (configuration not stated)	i
O=S(=O)(c1cccc2nsnc12)N1CCN(C23CC4CC(CC(C4)C2)C3)CC1	i
c1ccc2c(c1)[nH]c1nc(SCCCN3CCOCC3)nnc12	i
O=C(Nc1c(F)cc(F)cc1Br)c1noc2c1CCC2	i
CCOc1ccc(S(=O)(=O)N=C2C=C(Nc3cccc(C)c3)C(=O)c3ccccc32)cc1	90.0%*
CCC(C)Oc1ccc(C(=O)Nc2ccc(NC(=O)C(C)C)cc2)cc1 (configuration not stated)	i
Cc1ccc(C(=O)Nc2cc(-c3nc4ncccc4o3)ccc2C)cc1C	i
Cc1ccc(CN2C[C@H](O)C[C@H]2c2nc(-c3cccc([N+](=O)[O-])c3)no2)cc1	i
COc1cc([N+](=O)[O-])ccc1N1CCCC1	38.0%*
CCN(CC)c1ccc(C2NC(=O)NC(C)=C2C(=O)OCCc2ccccc2)cc1 (configuration not stated)	i
COc1ccc(N2C(=O)C(N3C(=O)c4ccccc4C3=O)C2c2cccc(OC)c2)cc1 (configuration not stated)	i
O=C(c1cn(Cc2ccc(F)cc2)nn1)N1CCCN(Cc2ccccc2F)CC1	i
COc1ccc(C(=O)NC(C)Cc2ccccc2)cc1[N+](=O)[O-] (configuration not stated)	i
CCN(CC)S(=O)(=O)c1ccc(C(=O)Nc2nnc(-c3ccc(F)cc3)o2)cc1	i
Cc1cc(C)nc(NS(=O)(=O)c2ccc(NC(=O)c3ccc(Br)cc3)cc2)n1	i
Cc1cc(NC(=O)Cn2cnc3c(cnn3-c3ccc(Cl)cc3)c2=O)no1	i
Cn1c(CCNC(=O)C2CC23CCN(CC2=CC[C@H]4C[C@@H]2C4(C)C)CC3)nc2ccccc21 (some centres not stated)	i
COc1ccc(S(=O)(=O)N=C2C=C(Nc3ccccc3OC)C(=O)c3ccccc32)cc1	94.0%*
Cc1cc(N2CCOCC2)nc2ccc(NC(=O)CCC(=O)NC(C)C)cc12	i
Cc1cc(C(=O)N2CCOc3ccc(CN4CCC(OCc5ccccc5)CC4)cc3C2)c(C)o1	i
O=C1CCCC2=C1C(c1ccc(F)cc1)n1nc(SCc3ccccc3)nc1N2 (configuration not stated)	i
Cc1cccc(N=Cc2c(Nc3cccc(C)c3)nc3ccccn3c2=O)c1	44.0%*
SMILES	ST2 IL33 inh
O=C(NC1CCC(n2cnnc2)CC1)c1[nH]cnc1-c1ccccc1 (configuration not stated)	i
COc1ccc(Nc2nc(-c3cccc([N+](=O)[O-])c3)cs2)cc1	38.0%*
Cc1nc(C)n(CC(C)C(=O)N(C)Cc2sccc2C)n1 (configuration not stated)	i
O=C(Nc1ccccc1)c1ccc(S(=O)(=O)N2CCCCC2)cc1	i
C=CCOc1ccc(Cl)cc1/C=C(\C#N)c1nc2ccccc2[nH]1	i
CC(C)COc1ccc2c(c1)c1c3c(nccn32)CCC1	38.0%*
O=C(Nc1ccc(S(=O)(=O)N2CCCCC2)cc1)c1cccs1	i
COc1ccc(Cc2nnc(NC(=O)COc3ccccc3)s2)cc1OC	i
O=C(c1cccc(Br)c1)N1CCOCC1	i
COCc1nnc(NC(=O)CN2CCCOc3c(cccc3OC)C2)s1	i
COc1cc2c(cc1OC)CN(C1CCCN(Cc3cccc4cnccc34)C1)CC2 (configuration not stated)	i
CC(C)(C)C(=O)/C=C(N)\C=C\c1ccccc1	37.0%*
O=c1[nH]nc(Cc2ccccc2)c2ccccc12	i
C=CCNS(=O)(=O)c1cc(Br)cc2c1N(C(=O)CC)CC2	i
CC(C)Oc1ccc(-c2nc3s/c(=C\c4ccco4)c(=O)n3n2)cc1	i
O=S(=O)(c1ccc(-c2ccccc2)cc1)N1CCSC1c1ccccc1 (configuration not stated)	i
O=[N+]([O-])c1cc(C=Nc2ccc3c(c2)OCCO3)ccc1Br	i
CCOc1cc(/C=C2/C(=O)N(c3ccccc3)N=C2C)ccc1O	i
COc1ccc(CNC(=O)NCCc2nc3cccnc3n2Cc2ccccc2)cc1	63.0%*
OC[C@H]1O[C@@H](Oc2cc(O)cc(/C=C\c3ccc(O)cc3)c2)[C@H](O)[C@@H](O)[C@@H]1O	i
O=C(CN1C(=O)c2cccc([N+](=O)[O-])c2C1=O)Nc1ccc(OC(F)(F)F)cc1	i
CC(C)CC1c2[nH]c3ccccc3c2CCN1Cc1cccnc1 (configuration not stated)	i
COc1ccc(/C=C(\C#N)c2nc(-c3cccc([N+](=O)[O-])c3)cs2)cc1O	35.0%*
NS(=O)(=O)c1ccc(CCn2ccnc2-c2ccccn2)cc1	i
COc1cc(/C=C2/C(=O)N(c3ccc(Cl)c(Cl)c3)N=C2C)cc(OC)c1OC	55.0%*
CC(Oc1ccc(Cl)cc1Cl)C(=O)Nc1cccc([N+](=O)[O-])c1 (configuration not stated)	30.0%*
